Drawing on PubChem BioAssay (NCI), this text covers growth for eight molecules.

Compounds without any hit were thinned out: in the full panel of roughly 83,000, 20% have a hit.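 Results are percent growth after 48 hours of single-concentration exposure. 100 means growth as in untreated cells, lower positive values show inhibition; negative values down to -100 show cell death.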 Unmarked numbers belong to inactive results. Active and inactive are the calls of the source. The calls were made as follows: active = growth percent below 10; inactive = the rest.

Some test systems named below: SR leukemia; RPMI-8226 leukemia; OVCAR-8 ovarian; OVCAR-5 ovarian; OVCAR-4 ovarian; SK-OV-3 ovarian; IGROV1 ovarian; OVCAR-3 ovarian; HS 578T breast; NCI/ADR-RES ovarian; T-47D breast; BT-549 breast; MDA-MB-435 melanoma; SW-620 colon; MCF7 breast; HCT-116 colon; HCC-2998 colon; KM12 colon.
Experiment in all cases: NCI-60 one-dose screen, 48 h (100 = growth as untreated, 0 = no growth, -100 = all killed)
Holding throughout (settings): 10 µM unless noted

Consider `Cn1c2c(cc(S(=O)(=O)c3ccccc3)c1=O)CCc1c-2cnn1-c1ccc(Cl)cc1`, for which the growth in the experiment with SR leukemia was 52%; with RPMI-8226 leukemia, 49.3%; with OVCAR-8 ovarian, -48.4% (active); in the experiment with OVCAR-5 ovarian, 26.2%; in the experiment with OVCAR-4 ovarian, -9.94% (active); with SK-OV-3 ovarian, 1.98% (active). Besides, the growth in the experiment with IGROV1 ovarian is 50.6%; in the experiment on OVCAR-3 ovarian, 56.4%; in the experiment on HS 578T breast it was -10.1% (active); in the experiment with NCI/ADR-RES ovarian it was 39.3%; in the experiment on T-47D breast it was -24.2% (active); with BT-549 breast it was -13.8% (active). For the same molecule, the growth with MDA-MB-435 melanoma was 16.2%; in the experiment on SW-620 colon, 56.7%; in the experiment on MCF7 breast, -27.7% (active); in the experiment on HCT-116 colon, 53%; in the experiment on HCC-2998 colon, 74.3%; with KM12 colon, 92.2%.

As to `CCCC(=O)NNc1[nH]c(-c2cc(OC)c(OC)c(OC)c2)cc1C(=O)OCC`, the growth in the experiment with SR leukemia is 68.2%; in the experiment with RPMI-8226 leukemia, 101%; in the experiment on OVCAR-8 ovarian, 108%; in the experiment on OVCAR-5 ovarian, 92.8%; with OVCAR-4 ovarian it was 118%; in the experiment with SK-OV-3 ovarian, 110%. The growth in the experiment with IGROV1 ovarian is 22.6%; in the experiment on OVCAR-3 ovarian, 92.6%; in the experiment on HS 578T breast, 105%; with NCI/ADR-RES ovarian, 114%; in the experiment on T-47D breast it was 82.1%; with BT-549 breast it was 100%. For the same molecule, the growth in the experiment on MDA-MB-435 melanoma is 101%; in the experiment with SW-620 colon it was 109%; in the experiment on MCF7 breast, 117%; in the experiment with HCT-116 colon it was 93%; in the experiment with HCC-2998 colon it was 95.3%; in the experiment on KM12 colon, 125%.

As for `COc1ccc(/C=C2\SC(=O)N(Cc3cc(=O)oc4ccc(OC)cc34)C2=O)cc1`, the growth with SR leukemia was 69.6%; with RPMI-8226 leukemia, 64.1%; in the experiment on OVCAR-8 ovarian, 95.4%; with OVCAR-5 ovarian, 100%; in the experiment on OVCAR-4 ovarian, 63.6%; in the experiment on SK-OV-3 ovarian, 96.6%. Besides, the growth was 98.1% in the experiment on IGROV1 ovarian; 84.6% in the experiment with OVCAR-3 ovarian; 103% in the experiment with HS 578T breast; 95.7% with NCI/ADR-RES ovarian; 63.1% in the experiment with T-47D breast; 77.4% with BT-549 breast. Further, the growth is 100% with MDA-MB-435 melanoma; 106% in the experiment with SW-620 colon; 82.5% in the experiment on MCF7 breast; 82.8% in the experiment with HCT-116 colon; 95.4% in the experiment with HCC-2998 colon; 88.9% in the experiment with KM12 colon.

Consider `Cc1nn(-c2ccccc2)c(N)c1N=C1NC(=O)/C(=C/c2ccc(Cl)cc2)S1`, for which the growth in the experiment on SR leukemia is 34.1%; in the experiment with RPMI-8226 leukemia, 49.5%; with OVCAR-8 ovarian, 91.6%; in the experiment with OVCAR-5 ovarian it was 86.6%; in the experiment with OVCAR-4 ovarian, 75.2%; in the experiment with SK-OV-3 ovarian, 88%. For the same molecule, the growth in the experiment with IGROV1 ovarian was 104%; with OVCAR-3 ovarian, 68.8%; with HS 578T breast, 93.1%; in the experiment with NCI/ADR-RES ovarian it was 92.2%; with T-47D breast, 74.4%; in the experiment on BT-549 breast it was 75.8%. Moreover, the growth with MDA-MB-435 melanoma was 66.9%; in the experiment on SW-620 colon it was 82.2%; in the experiment with MCF7 breast, 70.9%; in the experiment with HCT-116 colon it was 83.6%; with HCC-2998 colon it was 121%; in the experiment with KM12 colon it was 78.3%.

Regarding `COc1cc2c(c3c1c(=O)c1cccc(F)c1n3C)C=CC(C)(C)O2`, the growth was 48.8% with SR leukemia; 64.7% with RPMI-8226 leukemia; 85.2% in the experiment with OVCAR-8 ovarian; 101% in the experiment with OVCAR-5 ovarian; 101% with OVCAR-4 ovarian; 110% in the experiment with SK-OV-3 ovarian. Besides, the growth in the experiment with IGROV1 ovarian is 75.4%; in the experiment with OVCAR-3 ovarian it was 117%; with HS 578T breast, 101%; in the experiment with NCI/ADR-RES ovarian it was 83.9%; in the experiment on T-47D breast it was 89.2%; in the experiment on BT-549 breast, 100%. The growth in the experiment on MDA-MB-435 melanoma was 94.9%; in the experiment on SW-620 colon, 113%; in the experiment on MCF7 breast, 44.6%; in the experiment with HCT-116 colon it was 92.8%; in the experiment with HCC-2998 colon, 101%; in the experiment on KM12 colon it was 76.6%.

`COc1ccc(/C=C(/C(=O)N2CCN(c3ccc(C)cc3)CC2)c2cc(OC)c(OC)c(OC)c2)cc1N`: the growth is 11.3% in the experiment with SR leukemia; 12.8% with RPMI-8226 leukemia; 21.6% in the experiment on OVCAR-8 ovarian; 27.1% in the experiment on OVCAR-5 ovarian; 43.9% in the experiment with OVCAR-4 ovarian; 26.2% with SK-OV-3 ovarian. In addition, the growth in the experiment with IGROV1 ovarian is 24.7%; in the experiment on OVCAR-3 ovarian it was -27.8% (active); with HS 578T breast it was 32.6%; in the experiment on NCI/ADR-RES ovarian, 13.7%; in the experiment on T-47D breast it was 97.2%; with BT-549 breast it was 16.6%. Moreover, the growth with MDA-MB-435 melanoma is -43.8% (active); with SW-620 colon it was 27.1%; in the experiment with MCF7 breast, 12%; in the experiment on HCT-116 colon it was 3.55% (active); with HCC-2998 colon, 31.8%; with KM12 colon, 3.83% (active).

Consider `CCCCCCCCCCC1OC(C)CC(C)O1` (centres undefined), for which the growth was 71.6% in the experiment with SR leukemia; 99.6% in the experiment on RPMI-8226 leukemia; 99.5% in the experiment on OVCAR-8 ovarian; 99.2% in the experiment on OVCAR-5 ovarian; 111% with OVCAR-4 ovarian; 103% in the experiment on SK-OV-3 ovarian. In addition, the growth with IGROV1 ovarian is 109%; in the experiment on OVCAR-3 ovarian, 98.3%; with HS 578T breast, 101%; in the experiment on NCI/ADR-RES ovarian, 105%; in the experiment on T-47D breast, 88.7%; with BT-549 breast, 101%. The growth in the experiment with MDA-MB-435 melanoma is 107%; in the experiment with SW-620 colon, 103%; in the experiment on MCF7 breast it was 98.6%; in the experiment with HCT-116 colon, 97.3%; in the experiment on HCC-2998 colon it was 101%; in the experiment with KM12 colon, 103%.

Consider `CCOC(=O)C1=C(c2ccccc2)NC(=O)NC1CN1C(=O)c2ccccc2C1=O` (centres undefined), for which the growth with SR leukemia was -32.9% (active); in the experiment with RPMI-8226 leukemia, 97.9%; in the experiment on OVCAR-8 ovarian, 111%; in the experiment with OVCAR-5 ovarian it was 100%; in the experiment with OVCAR-4 ovarian it was 107%; with SK-OV-3 ovarian, 113%. Also, the growth in the experiment with IGROV1 ovarian was 98.4%; in the experiment with OVCAR-3 ovarian, 111%; in the experiment on HS 578T breast, 105%; in the experiment on NCI/ADR-RES ovarian it was 103%; in the experiment on T-47D breast, 99%; with BT-549 breast, 129%. Also, the growth was 114% in the experiment with MDA-MB-435 melanoma; 107% in the experiment with SW-620 colon; 98.3% with MCF7 breast; 99.6% in the experiment on HCT-116 colon; 62.9% with HCC-2998 colon; 113% with KM12 colon.
